The source made the active and inactive calls. How the source made its calls: active means hit-call score of the fitted dose curve at least 0.9, where 1 is the maximum; inactive means score below 0.9.

Read-out in the test: urokinase plasminogen activator (uPA), PLAU (gene 5328)
Nature of the test: BSK_KF3CT_uPA: BioMAP Diversity Plus: KF3CT Assay for urokinase plasminogen activator (uPA) Biomarker Activity (AID 2283075). The note with it: primary human keratinocytes with fibroblasts; actives raise or lower the signal. The method, boiled down:
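Values derive from bidirectional fitting against DMSO controls. Keratinocyte/foreskin fibroblast co-cultures received chemical; 24 h later uPA was detected by ELISA, with SRB total-protein staining in parallel wells for overt cytotoxicity.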
`O=C(O)COc1nc(Cl)c(Cl)cc1Cl`: the outcome was inactive. On the same count and under the same terms, in the case of `N#Cc1nn(-c2c(Cl)cc(C(F)(F)F)cc2Cl)c(N)c1S(=O)C(F)(F)F` (configuration not stated) it was “inactive”. Regarding `CC(C)Oc1cc(-n2nc(C(C)(C)C)oc2=O)c(Cl)cc1Cl`, the result was inactive.

As for `CCOP(=S)(OCC)SCn1c(=O)oc2cc(Cl)ccc21`, the result was inactive. With `CCCC1COC(Cn2cncn2)(c2ccc(Cl)cc2Cl)O1` (configuration not stated), the outcome was inactive. The same measure, in the same setting: as for `COC(=O)C=C(C)OP(=O)(OC)OC`, the entry is “inactive”; as for `CCNc1nc(Cl)nc(NCC)n1`, “inactive”; as for `COc1ccc(C(c2ccc(OC)cc2)C(Cl)(Cl)Cl)cc1`, “inactive”.

Turning to `CCOC(=O)C(Cl)Cc1cc(-n2nc(C)n(C(F)F)c2=O)c(F)cc1Cl` (configuration not stated), the outcome was inactive. On to `CCc1nn(C)c(C(=O)NCc2ccc(C(C)(C)C)cc2)c1Cl`, for which the AC50 is 35.4 µM (active). `N#CC(CCc1ccc(Cl)cc1)(Cn1cncn1)c1ccccc1` (configuration not stated): the outcome was inactive. Take `CN(C)C(=S)SSC(=S)N(C)C`: the AC50 was 10.3 µM (active). Take `CNC(=S)S`: the result was inactive. The same measure, in the same setting: as for `CON(C)C(=O)Nc1ccc(Cl)c(Cl)c1`, the entry is “inactive”. On the same count and under the same terms, in the case of `Cc1ccc(-c2c(Cl)nc(C#N)n2S(=O)(=O)N(C)C)cc1` it was “inactive”; in that of `COc1nc(NC(C)C)nc(NC(C)C)n1`, “inactive”. As for `CC(C)(C)c1ccc(CSc2cnn(C(C)(C)C)c(=O)c2Cl)cc1`, the AC50 was 4.28 µM (active). On to `COC(=O)N(OC)c1ccccc1COc1ccn(-c2ccc(Cl)cc2)n1`, for which the outcome was inactive. Still for that read-out and setting: as for `N#Cc1cc(Br)c(O)c(Br)c1`, the entry is “inactive”; as for `COP(=S)(OC)Oc1nc(Cl)c(Cl)cc1Cl`, “inactive”; as for `CCCCNC(=O)n1c(NC(=O)OC)nc2ccccc21`, “inactive”. Same read-out and setting: in the case of `CC(Oc1ccc(Cl)cc1Cl)C(=O)O` (configuration not stated) it was “inactive”.

By AC50 is commonly meant the concentration at which the activity in the assay is half-maximal.

Source of the values: PubChem BioAssay (EPA / NIEHS).
